Screens from PubChem BioAssay.
The list is not random: actives were taken first. Their share in the collection is about 2.7%.
CHT inh – inhibits the human high affinity choline transporter | CHT-expressing cells, membrane potential dye, choline response; stronger effect = lower value | 0.86% of 310,000 active | B-score at 10 µM | Q9GZV3;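 active = B-score over 3 SD under the library average, and starting fluorescence ratio not unusually high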;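 note: choline stimulus applied at its EC90 after an EC20 pre-addition; B-score computed on integrated fluorescence ratio after choline addition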
CHT PAM – allosterically activates the human high affinity choline transporter; Q9GZV3; CHT-expressing cells, membrane potential dye, choline EC20; stronger effect = higher value; LV-AA mutant CHT in HEK293 cells; B-score at 10 µM; 0.49% of 310,000 active;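 active = initial fluorescence not abnormally high and integrated response B-score, plate-corrected, over 3 SD above library mean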
IDE inh – cellular human IDE inhibition; P14735; HEK cells, FAbetaB cleavage, fluorescence polarization; inhibition, % at 5.59 µM; 0.41% of 320,000 active;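 active = percent inhibition above the average of all tested compounds plus 3 SD, set per screening campaign, cut at about 16% in these data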;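 note: IDE supplied by intact live HEK cells; FP after avidin binding of uncleaved biotin substrate so inhibition keeps polarization high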
Target sequence (P14735 whole entry, looked up): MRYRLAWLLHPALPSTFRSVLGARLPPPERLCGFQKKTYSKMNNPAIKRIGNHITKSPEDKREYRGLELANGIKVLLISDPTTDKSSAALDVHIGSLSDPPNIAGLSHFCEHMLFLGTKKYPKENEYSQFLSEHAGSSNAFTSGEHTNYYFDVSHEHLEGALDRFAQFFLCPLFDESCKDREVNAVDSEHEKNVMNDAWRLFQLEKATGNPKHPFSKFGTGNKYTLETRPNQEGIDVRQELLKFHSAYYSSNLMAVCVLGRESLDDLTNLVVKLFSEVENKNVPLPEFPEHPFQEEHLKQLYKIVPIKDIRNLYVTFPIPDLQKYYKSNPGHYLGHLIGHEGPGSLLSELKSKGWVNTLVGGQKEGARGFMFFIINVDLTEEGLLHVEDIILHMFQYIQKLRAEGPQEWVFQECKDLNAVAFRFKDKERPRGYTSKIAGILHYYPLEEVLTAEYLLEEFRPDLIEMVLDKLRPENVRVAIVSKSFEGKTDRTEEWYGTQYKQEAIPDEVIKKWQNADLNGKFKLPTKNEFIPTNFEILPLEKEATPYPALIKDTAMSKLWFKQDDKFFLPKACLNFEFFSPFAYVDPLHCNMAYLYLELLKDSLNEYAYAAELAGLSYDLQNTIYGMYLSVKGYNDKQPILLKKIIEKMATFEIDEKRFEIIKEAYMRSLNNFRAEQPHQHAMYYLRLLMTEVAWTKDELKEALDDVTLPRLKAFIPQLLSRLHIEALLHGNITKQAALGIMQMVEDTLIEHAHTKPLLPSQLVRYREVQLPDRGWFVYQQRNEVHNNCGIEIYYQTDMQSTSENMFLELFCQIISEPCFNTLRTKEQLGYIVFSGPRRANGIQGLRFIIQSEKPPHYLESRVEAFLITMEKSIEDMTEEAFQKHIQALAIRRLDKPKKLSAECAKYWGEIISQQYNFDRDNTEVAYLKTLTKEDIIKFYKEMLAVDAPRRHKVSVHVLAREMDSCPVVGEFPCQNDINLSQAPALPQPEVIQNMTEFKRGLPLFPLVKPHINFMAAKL
IDE act – activators of human insulin-degrading enzyme in cells. P14735. HEK cells, FAbeta-B cleavage, fluorescence polarization; 0% vehicle, 100% cell-free pure enzyme wells. activation, % at 5.96 µM. 0.073% of 340,000 active. AID 493087;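 active = activation above the mean of all tested compounds plus 3 SD, set per screening campaign, cut at about 17% in these data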
TMEM16A act – mouse TMEM16A channel activation, primary screen | Q8BHY3 | HEK293 TMEM16A/YFP-H148Q/I152L, iodide quench fluorescence; stronger effect = lower value | B-score at 10 µM | 0.3% of 340,000 active;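 active = fluorescence-ratio B-score plate-corrected deviation score at least 3 library SD below zero, with starting fluorescence score within 5 deviations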;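 note: channel opened by trigger with iodide after compound preincubation; score built on the fluorescence ratio of max minus min over baseline; more negative score means more quench and so TMEM16A activation or potentiation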
TMEM16A inh – blocks the mouse calcium-activated chloride channel TMEM16A | HEK293 TMEM16A/YFP iodide influx fluorescence, ionomycin | 1.2% of 310,000 active | normalized B-score (activity score, 25-100; higher = stronger inhibition) at 10 µM | Q8BHY3;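 active = ratio plate-corrected score three or more library SD toward inhibition, starting fluorescence score within five deviations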;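 note: score derived from kinetic fluorescence span divided by baseline fluorescence per well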
IDE cell inh cf – cellular human IDE inhibition, confirmation. AID 435028. 51% of 1,200 active. shares compounds with IDE inh. inhibition, % at 5.59 µM. HEK cells, FAbetaB cleavage, fluorescence polarization;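 active = mean inhibition across triplicate wells above the cutoff set by the earlier primary insulin-degrading enzyme screen, cut at about 16% in these data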
HEK cytotox – counter-screen for IDE inhibitors: cytotoxicity in HEK cells | shares compounds with IDE inh | HEK293 cytotoxicity, ATP luminescence | inhibition, % at 5.59 µM | 28% of 1,200 active | AID 449730; in the data active = inhibition above about 22%
CHT inh conf – confirmation of human choline transporter CHT inhibitors. CHT-expressing cells, choline membrane potential dye; LV-to-AA substituted CHT, HEK293 cells. shares compounds with CHT inh. AID 493221. CHT activity remaining % of control (stronger effect = lower value), % at 10 µM. 70% of 2,400 active;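 active = choline transporter activity left, mean of duplicates at 10 µM, below buffer-only control mean minus 3 SD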;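 note: depolarization triggered by choline at its EC90 following an EC20 pre-addition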
HEK293 CHT ctr – activity in parental HEK293 cells lacking CHT. shares compounds with CHT inh. membrane potential dye, choline response; active = decrease or increase beyond buffer ±3SD. membrane potential ratio readout (active if shifted either direction beyond buffer ±3SD; no single direction) at 10 µM. 4% of 2,400 active;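 note: parental cells lack the transporter so any hit is non-specific; ratio is peak minus trough fluorescence over baseline after EC90 choline challenge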
CHT act confirm – human CHT activation, confirmatory screen | 91% of 2,500 active | AID 504833 | activation, % at 10 µM | CHT-expressing cells, membrane potential dye fluorescence (FDSS); % of choline EC20–EC90 response window; HEK293 expressing CHT LV-AA mutant; choline added at its EC20 | shares compounds with CHT PAM;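 active = primary screen active, with duplicate mean activation above negative control mean plus 3 SD, cut at about 11% in these data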
HEK293 MP dye – activity in parental HEK293 cells lacking CHT. shares compounds with CHT PAM. membrane potential dye fluorescence (FDSS); measured after EC20 choline addition. ratio readout change at 10 µM, hits read low. 62% of 2,500 active;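 active = duplicate-averaged ratio beyond 3 SD from buffer wells, up or down, though filed actives are nearly all decreases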
A number is an active result; - = inactive; . = no result given.

SMILES	CHT inh	CHT PAM	IDE inh	IDE act	TMEM16A act	TMEM16A inh	IDE cell inh cf	HEK cytotox	others
O=C(O)c1ccccc1NS(=O)(=O)c1cccc(-n2sc3ccccc3c2=O)c1	-6.4	-	90	-	-	-	73	-	CHT inh conf=22%;HEK293 CHT ctr=-
CCN(CC(=O)Nc1ccccc1C(F)(F)F)C(=O)CCOc1ccc(C)cc1	-	-	-	-	-	-	.	.	CHT act confirm=-;HEK293 MP dye=-
N=C1/C(=C\c2coc3ccccc3c2=O)C(=O)N=C2SC=CN12	-	-	48	-	-	-	80	-
CCC1=NN2C(=N)/C(=C\c3ccc(SCc4ccco4)o3)C(=O)N=C2S1	-5.3	-	22	-	-	-	-	-	CHT inh conf=-;HEK293 CHT ctr=-
CCCNC(=O)Cn1sc2nc(C)cc(C)c2c1=O	-	-	40	-	-	-	-	42
O=C1CCC/C(=N/NC(=O)c2sc3ccccc3c2Cl)C1	-	-	26	-	-	-	27	-
CC(=O)N1CC[n+]2c(-c3ccc(Cl)cc3)csc21	-	-	22	-	-	-	-	-	CHT act confirm=47;HEK293 MP dye=-23
CS(=O)c1ccccc1-c1nc(-c2ccc([N+](=O)[O-])cc2)no1 (configuration not stated)	.	.	.	-	-	.	.	.
O=C(c1ccco1)N1CCN(c2ccnc3cc(Cl)ccc23)CC1	-	-	26	-	-	-	18	-	CHT act confirm=20;HEK293 MP dye=-68
O=S(=O)(NCc1c(Cl)cccc1Oc1ccccc1)c1ccc(F)cc1	-	-	-	-	-	-	.	.	CHT act confirm=-;HEK293 MP dye=-
COc1ccc(C(CNS(=O)(=O)c2cccc(F)c2)N2CCCC2)cc1 (configuration not stated)	.	.	-	-	-	.	.	.
CCOc1cc(N(CC)CC)ccc1/C=C(/C#N)c1nc2ccccc2[nH]1	-	-	108	-	-	-	144	29
CC(C)(C)NC(=O)NC(=O)CN1CCN(c2cccc(Cl)c2)CC1	-6.9	-	41	-	-	-	22	-	CHT inh conf=47%;HEK293 CHT ctr=-
CCOC(=O)c1oc2c(CN3CCN(C)CC3)c(O)c(CC)cc2c(=O)c1-c1nc2ccccc2s1	.	.	.	-	-	.	.	.
CC(C)C[C@H](CO)Nc1nc(Nc2cccc(Cl)c2)c2ncn(C(C)C)c2n1	-	-	-	-	-	-	.	.
S=C(NCC1CCCO1)N1CCN(c2nc(-c3ccc(Cl)cc3)cs2)CC1 (configuration not stated)	-	-	21	-	-	-	-	54
CCN1C(=O)/C(=C/c2ccc(N3CCCC3)cc2)NC1=S	-	-	124	-	-	-	158	23
CN1CCN(C(=O)CCN2C(=O)/C(=C/c3cccc(Br)c3)SC2=S)CC1	-5.2	-	19	-	-	-	-	56	CHT inh conf=70%;HEK293 CHT ctr=-
CCCNC(=O)CN1C(=O)c2ccccc2Sc2ncccc21	-	-	-	-	-	-	.	.
Cc1nn(C)c(Sc2ccccc2N)c1[N+](=O)[O-]	-	-	28	-	-	-	-	-
COc1cc(NC(=O)C2CSC3(C)CCC(=O)N23)c(OC)cc1Cl (configuration not stated)	-	-	-	-	-	-	.	.
CCN(CC)c1ccc(/C=C(/C#N)c2nc3ccc(C)cc3[nH]2)c(OC(C)C)c1	-	-	136	-	-	-	152	23
O=C(CCN1C(=O)NC2(CCCC2)C1=O)Nc1ccc(-c2nc3ccccc3s2)cc1	.	.	-	-	-	.	.	.
CC(=O)c1ccc(NC(=S)N2c3ccccc3CC2C)cc1 (configuration not stated)	-	-	-	-	-	-	.	.
CC(OC(=O)COc1cccc2c1OC(C)(C)C2)C(=O)Nc1ccc(S(N)(=O)=O)cc1 (configuration not stated)	-	-	-	-	-	-	.	.
SMILES	CHT inh	CHT PAM	IDE inh	IDE act	TMEM16A act	TMEM16A inh	IDE cell inh cf	HEK cytotox	others
O=C(NCc1ccccc1)c1ccc(C2SCC(=O)N2Cc2ccccc2)cc1 (configuration not stated)	-	-	-	-	-	-	.	.
CC(=O)C1(C)CCC2C3C=C(C)C4=CC(=O)CCC4(C)C3CCC21C (configuration not stated)	.	.	.	-	-	.	.	.
COc1ccccc1OCCC(=O)OCC(=O)Nc1ccc2c(c1)OCO2	.	.	-	-	-	.	.	.
CCN1CCC2(CC1)C(C#N)=C(N)Oc1c2sc2nc(C)cc(C)c12	-	6.7	35	-	-	-	-	-	CHT act confirm=39;HEK293 MP dye=-
O=c1oc2cc(O)ccc2cc1-c1nc2c(s1)CCc1ccccc1-2	-	-	128	31	-	-	26	-
O=C(NNC(=O)c1ccc([N+](=O)[O-])cc1C(=O)O)c1ccncc1	-	-	-	-	-	-	.	.
CCN(CC)C(=O)C(=O)c1cn(CCOc2ccccc2)c2ccccc12	-	-	-	-	-	-	.	.	CHT act confirm=-;HEK293 MP dye=-
COc1ccc(NC(=O)c2nn(C)c3c2CS(=O)(=O)c2ccccc2-3)cc1	-	-	-	-	-	-	.	.
Cc1ccc(S(=O)(=O)N(C)C)cc1NC(=O)CSc1nc2ncc(Cl)cc2[nH]1	.	.	.	-	-	.	.	.
O=C(COC(=O)c1cc(S(=O)(=O)N2CCCC2)ccc1O)NCCc1ccccc1	.	.	-	-	-	.	.	.
O=C(C1CCC1)N1CCc2cc(S(=O)(=O)N3CCCCC3)ccc21	-	-	-	-	-	-	.	.
Cc1ccc(C(C(=O)NCC2CCCO2)N(Cc2ccccc2)C(=O)c2ccc(-c3ccccc3)[nH]2)o1 (configuration not stated)	-	-	21	-	-	-	-	-
CCOC(=O)C1CCCN(C(=O)Cn2sc3nc(C)cc(C)c3c2=O)C1 (configuration not stated)	-	-	19	-	-	-	-	66
